Values joined by “and” are separate entries in the source; they are usually repeats but may differ in a detail not shown here. Identical values can stand only once. Records with an inconclusive call do not appear. More than one record can exist for a structure, and the calls need not agree. Active and inactive are the calls of the source. Unless noted, the call rests on the fitted dose curve.

Test [1] in a line: Nuclear factor erythroid 2-related factor 2/antioxidant responsive element (Nrf2/ARE) small molecule agonists: qHTS cell viability counter screen in human keratinocytes (AID 1919968; active means well fitted curve in the direction sought with a large enough effect in the repeat runs; an effect the other way counts as inactive or inconclusive; further: nearly all actives have a fitted effect of over 55% in size). Put shortly:
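Stably transfected HaCaT (KeratinoSens), 1,500/well. Test agents in DMSO were applied for 23 h, 37 C/5% CO2. CellTiter-Fluor was incubated 1 h before the fluorescence read.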

Test [2] can be described thus: Nuclear factor erythroid 2-related factor 2/antioxidant responsive element (Nrf2/ARE) small molecule agonists: luciferase reporter gene qHTS assay in human keratinocytes (AID 1919969). Further: nearly all actives have a fitted effect of over 35% in size. Further: potency means the concentration at half of the fitted maximal effect.
Test [3] has as its target Gonadotropin-releasing hormone receptor (Homo sapiens) (UniProt P30968). The test is described as follows: Human gonadotropin-releasing hormone receptor (GnRHR) small molecule agonists, calcium flux assay in GnRHR-HEK293 cells (AID 1920063). Further: nearly all actives have a fitted effect of over 35% in size. In outline:
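Stable human GnRHR HEK293 line. 18 h plating, then calcium dye for 1 h at 37 C. Agonist-mode compound addition from DMSO stocks; fluorescence monitored 3 min.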
For orientation: Calcium flux is commonly read through the fluorescence of an indicator in the cells.

The target of test [4] is KiSS-1 receptor (Homo sapiens) (UniProt Q969F8). Kind of test: Human kisspeptin (KISS1R) small molecule agonists, calcium flux assay in KISS1R-HEK293 cells (AID 1920064; active means well fitted curve in the direction sought with a large enough effect in the repeat runs; an effect the other way counts as inactive or inconclusive). In outline:
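After overnight (18 h) culture at 37 C/5% CO2, human KISS1R-HEK293 cells received calcium dye for 1 h, then test compound; emission at 540 nm (excitation 480 nm) was tracked for 3 min.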

Test [5] can be described thus: G protein-coupled receptor (GPCR) small molecule agonists, calcium flux assay: HEK293 wild type cell line counter screen (AID 1920065). In outline:
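Following 18 h incubation at 37 C/5% CO2, plates got calcium dye for 1 h; compounds, ATP or DMSO were then pinned in and fluorescence followed kinetically (480/540 nm).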

Test [6] in a line: p53 small molecule agonists, cell-based qHTS assay with human liver microsomes (AID 1963577).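 Further: p53 response element beta-lactamase reporter cells with liver microsomes plus NADPH.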 Put shortly: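 With metabolic activation: human liver microsomes (0.5 mg/mL final) plus NADPH (0.5 mg/mL final) added alongside compounds to p53RE-bla cells; 16 h 37 C exposure; beta-lactamase read by LiveBLAzer fluorescence.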
The nature of test [7]: p53 small molecule agonists, cell-based qHTS assay with human liver microsomes: qHTS cell viability counter screen (AID 1963579). Further: nearly all actives have a fitted effect of over 45% in size. Put shortly:
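Metabolic activation used human liver microsomes and NADPH, both 0.5 mg/mL final, over 16 hours at 37 C on p53RE-bla cells (4,000/well). Cytotoxicity measured by CellTiter-Glo luminescence, 30 min at room temperature.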
In general terms: Quantitative high-throughput screening tests each substance at several concentrations.

Test [8] is described as follows: p53 small molecule agonists, cell-based qHTS assay with rat liver microsomes: qHTS cell viability counter screen (AID 1963580). Further: nearly all actives have a fitted effect of over 45% in size. In outline: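 After the beta-lactamase ratio was read, CellTiter-Glo was added to the same wells and luminescence measured at 30 min; cells had been treated 16 h at 37 C with compounds, rat liver microsomes and NADPH (0.5 mg/mL final each).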

A short description of test [9]: p53 small molecule agonists, cell-based qHTS assay: qHTS cell viability counter screen (AID 1963581). Further: nearly all actives have a fitted effect of over 45% in size. Put shortly:
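qHTS counter screen: 16 h compound exposure at 37 C of p53RE-bla HCT-116 cells (4,000 per well, seeded 5 h prior), cell viability by ATP luminescence.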

Test [10] can be described thus: cAMP Responsive Elements (CRE) small molecule agonists, cell-based qHTS assay (AID 1963590). Put shortly: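 Test agents in DMSO were incubated 3 h at 37 C/5% CO2 with CRE-bla HEK 293T cells seeded 18 h earlier; LiveBLAzer B/G FRET substrate was added and read after 2 h at room temperature.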
The target of test [11] is Beta-2 adrenergic receptor (Homo sapiens) (UniProt P07550). Kind of test: Adrenergic beta2 receptor (ADRB2) small molecule antagonists, cell-based qHTS assay (AID 1963592). Further: series mostly up to about 92 µM; nearly all actives have a fitted effect of over 50% in size. Put shortly: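 Assay format: CHO-ADRB2 cells, 18-20hr seeding at 37C/5% CO2, then compound plus 1nM isoproterenol agonist mix for 0.5hr RT. Homogeneous time-resolved fluorescence cAMP detection after 1hr, expressed as 665/615 nm ratio.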
Beta-2 adrenergic receptor (Homo sapiens), sequence (P07550 whole entry, looked up): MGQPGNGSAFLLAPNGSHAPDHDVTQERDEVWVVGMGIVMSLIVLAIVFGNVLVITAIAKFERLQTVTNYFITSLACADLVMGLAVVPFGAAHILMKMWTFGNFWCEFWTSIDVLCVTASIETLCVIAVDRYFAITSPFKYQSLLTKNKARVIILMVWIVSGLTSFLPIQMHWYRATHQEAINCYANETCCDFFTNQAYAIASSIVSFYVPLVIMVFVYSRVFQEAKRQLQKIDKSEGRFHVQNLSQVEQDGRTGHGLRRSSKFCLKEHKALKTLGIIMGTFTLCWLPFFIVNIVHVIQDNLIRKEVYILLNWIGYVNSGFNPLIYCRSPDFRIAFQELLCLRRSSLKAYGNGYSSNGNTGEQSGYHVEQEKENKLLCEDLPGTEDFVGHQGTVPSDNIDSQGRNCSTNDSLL

Test [12] shares this target. Kind of test: Adrenergic beta2 receptor (ADRB2) small molecule agonists, cell-based qHTS assay (AID 1963593).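 Further: CHO cells stably overexpressing human ADRB2.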 In outline:
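CHO cells stably over-expressing ADRB2 were plated overnight at 37C, then dosed with compounds plus a stimulation mix containing 100uM IBMX and 25uM Ro-20-1724 for 0.5hr at room temperature. cAMP was measured by HTRF competition, 1hr.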

In test [13] the target is D(2) dopamine receptor (Homo sapiens) (UniProt P14416). Kind of test: Dopamine D2 receptor (DRD2) small molecule agonists, cell-based qHTS assay (AID 1963594). Further: nearly all actives have a fitted effect of over 35% in size. In outline: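 HEK293 cells stably expressing human DRD2, pre-treated with PDE inhibitor Ro20-1724 (0.1 mM final) and compound 10 min at room temperature, then stimulated with NKH477 (200nM […]) for 30 min. cAMP read by HTRF (665/620 nm).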
D(2) dopamine receptor (Homo sapiens), sequence (P14416 whole entry, looked up): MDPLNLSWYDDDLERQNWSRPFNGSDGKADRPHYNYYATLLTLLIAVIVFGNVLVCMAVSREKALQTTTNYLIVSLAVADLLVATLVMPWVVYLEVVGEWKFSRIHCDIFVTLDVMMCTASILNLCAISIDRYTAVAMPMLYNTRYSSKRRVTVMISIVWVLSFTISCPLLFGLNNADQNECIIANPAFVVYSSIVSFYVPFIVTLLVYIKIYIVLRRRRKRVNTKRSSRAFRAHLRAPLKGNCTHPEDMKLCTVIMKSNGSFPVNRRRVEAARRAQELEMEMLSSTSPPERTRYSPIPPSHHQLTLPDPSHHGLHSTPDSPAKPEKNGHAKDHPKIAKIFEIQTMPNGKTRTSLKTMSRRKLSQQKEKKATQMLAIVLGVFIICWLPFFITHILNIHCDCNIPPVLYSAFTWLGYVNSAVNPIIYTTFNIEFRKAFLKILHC

Test [14] shares this target. Kind of test: Dopamine D2 receptor (DRD2) small molecule antagonists, cell-based qHTS assay (AID 1963595; active means well fitted inhibition curve with a large enough effect in the signal ratio in the repeat runs, with a control signal flat; the % refers to the signal ratio; further: potency means the concentration at half of the fitted maximal effect). In outline: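 DRD2-HEK293; 0.1 mM Ro20-1724; cpd 10 min RT; NKH477 200 nM + quinpirole 12 nM, 30 min RT; HTRF cAMP (cAMP-d2/anti-cAMP cryptate), 665/620 nm ratio after 1 h.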
Test [15] can be described thus: p53 small molecule agonists, cell-based qHTS assay (AID 1963582; active means well fitted activation curve with a large enough effect in the signal ratio in the repeat runs, not every such curve was filed as active; the % refers to the signal ratio). Put shortly:
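Measured: fluorescence from cleaved LiveBLAzer substrate. System: p53RE-bla cells, 16 h compound treatment at 37 C, 2 h substrate step at room temperature.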

The target in test [16] is 5-hydroxytryptamine receptor 2A (Homo sapiens) (UniProt P28223). The test is described as follows: 5-hydroxytryptamine receptor 2A (HTR2A) small molecule antagonists, cell-based qHTS assay (AID 1963586). Further: nearly all actives have a fitted effect of over 45% in size. Put shortly: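 CHO cells stably expressing human HTR2A were plated for 18 h at 37 C, then loaded with calcium dye for 1 h. Compounds were preincubated 5 min at room temperature before DOI (4 nM solution) was added. Kinetic fluorescence was read for 3 min.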
5-hydroxytryptamine receptor 2A (Homo sapiens), sequence (P28223 whole entry, looked up): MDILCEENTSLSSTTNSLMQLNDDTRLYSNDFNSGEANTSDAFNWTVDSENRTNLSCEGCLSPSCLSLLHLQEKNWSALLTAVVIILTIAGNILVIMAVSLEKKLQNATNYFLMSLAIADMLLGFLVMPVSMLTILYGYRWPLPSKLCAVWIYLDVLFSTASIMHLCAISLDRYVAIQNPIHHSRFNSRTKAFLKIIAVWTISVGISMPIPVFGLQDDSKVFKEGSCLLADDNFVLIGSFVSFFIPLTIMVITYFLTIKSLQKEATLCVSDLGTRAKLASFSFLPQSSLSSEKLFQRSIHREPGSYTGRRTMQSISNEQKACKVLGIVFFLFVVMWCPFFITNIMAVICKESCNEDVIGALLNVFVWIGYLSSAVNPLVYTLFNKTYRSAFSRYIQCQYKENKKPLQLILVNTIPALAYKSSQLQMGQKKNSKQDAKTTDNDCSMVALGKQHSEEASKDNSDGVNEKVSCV

The target is the same in test [17]. The test is described as follows: 5-hydroxytryptamine receptor 2A (HTR2A) small molecule agonists, cell-based qHTS assay (AID 1963587). Further: nearly all actives have a fitted effect of over 30% in size. In outline: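 CHO cells stably expressing human HTR2A, plated 18 h, loaded with calcium dye 1 h at 37 C. Agonist mode: compounds added and intracellular calcium fluorescence recorded kinetically for 2 min at 1 sec intervals.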

Test [18] has as its target Muscarinic acetylcholine receptor M1 (Homo sapiens) (UniProt P11229). Kind of test: Cholinergic receptor muscarinic 1 (CHRM1) small molecule antagonists, cell-based qHTS assay (AID 1963588). Further: nearly all actives have a fitted effect of over 40% in size. In outline: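 Compounds were tested at 15 concentrations in three independent runs. Dye-loaded CHRM1-CHO cells were exposed 5 min at room temperature before stimulation by acetylcholine added at 50nM. Intracellular calcium was read kinetically on FDSS for 3 min.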

The target is the same in test [19]. Kind of test: Cholinergic receptor muscarinic 1 (CHRM1) small molecule agonists, cell-based qHTS assay (AID 1963589). Further: nearly all actives have a fitted effect of over 35% in size. Put shortly:
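Kinetic fluorescence (1 s intervals) of calcium-sensitive dye in human M1 CHO cells after compound addition; cells pre-incubated 18 h at 37 C/5% CO2 and dye-loaded 1 h.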

The nature of test [20]: cAMP Responsive Elements (CRE) small molecule antagonists, cell-based qHTS assay (AID 1963591; active means well fitted inhibition curve with a large enough effect in the signal ratio in the repeat runs, not every such curve was filed as active; the % refers to the signal ratio). Put shortly: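 Reporter line CRE-bla HEK 293T in dialyzed-FBS DMEM; cells preincubated 18 h, treated 3 h with compound plus NKH477 (0.25 uM final); LiveBLAzer FRET, 2 h RT.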

Gonadotropin-releasing hormone receptor (Homo sapiens), sequence (P30968 whole entry, looked up): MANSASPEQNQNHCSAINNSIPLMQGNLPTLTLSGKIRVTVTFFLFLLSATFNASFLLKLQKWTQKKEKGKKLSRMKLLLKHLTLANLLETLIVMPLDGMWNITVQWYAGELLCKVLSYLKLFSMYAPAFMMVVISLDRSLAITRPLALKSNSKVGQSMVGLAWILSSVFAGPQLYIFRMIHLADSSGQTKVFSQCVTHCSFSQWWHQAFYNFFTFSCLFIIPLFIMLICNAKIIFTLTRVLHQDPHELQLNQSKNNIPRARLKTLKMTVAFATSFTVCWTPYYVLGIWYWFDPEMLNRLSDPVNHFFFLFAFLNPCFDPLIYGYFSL
KiSS-1 receptor (Homo sapiens), sequence (Q969F8 whole entry, looked up): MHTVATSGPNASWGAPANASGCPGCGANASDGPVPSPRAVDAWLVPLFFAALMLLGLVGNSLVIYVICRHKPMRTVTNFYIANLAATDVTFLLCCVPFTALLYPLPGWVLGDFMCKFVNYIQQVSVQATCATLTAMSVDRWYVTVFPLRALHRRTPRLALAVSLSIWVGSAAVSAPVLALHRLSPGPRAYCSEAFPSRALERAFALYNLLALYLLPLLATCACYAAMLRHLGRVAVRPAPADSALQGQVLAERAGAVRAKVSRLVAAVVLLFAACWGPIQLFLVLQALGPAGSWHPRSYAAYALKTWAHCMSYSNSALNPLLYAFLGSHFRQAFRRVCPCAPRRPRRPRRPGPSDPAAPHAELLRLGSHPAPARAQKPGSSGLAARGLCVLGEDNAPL
Muscarinic acetylcholine receptor M1 (Homo sapiens), sequence (P11229 whole entry, looked up): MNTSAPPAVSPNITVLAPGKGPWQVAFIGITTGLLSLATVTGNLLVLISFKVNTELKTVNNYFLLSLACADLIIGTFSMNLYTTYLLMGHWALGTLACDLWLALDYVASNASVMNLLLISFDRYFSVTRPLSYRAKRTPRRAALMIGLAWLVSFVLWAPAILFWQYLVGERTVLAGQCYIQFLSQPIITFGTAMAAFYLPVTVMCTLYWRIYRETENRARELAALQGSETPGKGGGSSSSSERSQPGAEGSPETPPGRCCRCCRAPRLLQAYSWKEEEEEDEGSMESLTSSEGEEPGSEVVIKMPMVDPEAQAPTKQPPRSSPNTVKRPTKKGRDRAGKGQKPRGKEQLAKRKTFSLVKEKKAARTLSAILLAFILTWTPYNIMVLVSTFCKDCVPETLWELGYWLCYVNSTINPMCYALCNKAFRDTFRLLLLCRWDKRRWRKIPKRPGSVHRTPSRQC

Regarding `C[C@H]1C[C@@H]2[C@H]([C@@H](O)C[C@@]3(C)[C@H]2CC[C@]3(O)C(=O)CO)[C@@]2(C)C=CC(=O)C=C12`, the Potency result in test [1], in test [2], in test [3], in [4], in test [5] and in test [6] was “inactive” throughout. Moreover, the Potency entry in [7], in test [8], in test [9], in [10], in test [11] and in [12] was “inactive” each time. The Potency result in [13] and in test [14] was “inactive” in each case.
On to `CCCCOCCOCCO`, for which the Potency entry in test [1], in [2], in [3], in [4], in test [5] and in test [6] was “inactive” in each case. Further, the Potency entry in [7], in test [8], in test [9], in [15], in test [16] and in [17] was “inactive” in each case. The Potency result in test [18], in test [19], in test [10], in test [20], in test [11] and in test [13] was “inactive” in each case. Also, in test [14], the Potency entry is “inactive”.
For the molecule `CCc1cccc2c3c([nH]c12)C(CC)(CC(=O)O)OCC3` (centres undefined), the Potency result in test [1], in [2], in test [3], in [4], in [5] and in test [6] was “inactive” in each case. Moreover, the Potency result in test [7], in [8], in [9], in test [15], in [10] and in test [20] was “inactive” throughout. Besides, in test [13], the Potency entry was “inactive”. In addition, the Potency entry in [14] was “inactive and 23.7 µM (active)”.
For `C=C(C)C(=O)Nc1ccc(Cl)c(Cl)c1`, the Potency entry in [1], in test [3], in [4], in test [5], in test [6] and in [7] was “inactive” in each case. In addition, the Potency entry in test [8], in test [9], in test [15], in test [16], in test [17] and in [18] was “inactive” throughout. Also, the Potency entry in [19], in [10], in [20], in test [11], in [13] and in test [14] was “inactive” throughout. The Potency in [2] is 55 µM (active) and 43.1 µM (active).
As to `C1COCCN1`, the Potency result in test [1], in test [2], in test [3], in test [4], in test [5] and in test [6] was “inactive” in each case. Further, the Potency entry in test [7], in [8], in test [9], in [15], in test [16] and in [17] was “inactive” throughout. Further, the Potency entry in test [18], in [19], in test [10], in test [20], in [11] and in test [12] was “inactive” throughout. Besides, the Potency entry in [13] and in [14] was “inactive” each time.
On to `CCCCC(CC)COC(=O)/C=C\C(=O)OCC(CC)CCCC` (centres undefined), for which the Potency result in test [1], in test [2], in [3], in test [4], in [5] and in test [6] was “inactive” each time. Also, the Potency result in test [7], in test [8], in test [9], in test [15], in test [16] and in test [17] was “inactive” in each case. Besides, the Potency entry in [18], in test [19], in test [10], in [20], in [11] and in test [13] was “inactive” in each case. Further, the Potency result in test [14] was “inactive”.
In the case of `C#C[C@]1(O)CC[C@H]2[C@@H]3CCC4=CC(=O)CC[C@@H]4[C@H]3CC[C@@]21CC`, the Potency entry in test [1], in test [2], in test [3], in test [4], in test [5] and in test [6] was “inactive” throughout. Also, the Potency result in [7], in [8], in [9], in test [15], in test [11] and in test [12] was “inactive” in each case. The Potency entry in test [13] and in test [14] was “inactive” throughout.

For the origin of these results see PubChem BioAssay (Tox21).
